“And” between values parts separate entries of the source, which are not always exact repeats. Identical values can stand only once. Records with an inconclusive call do not appear. Unmarked numbers belong to inactive results. Calls follow the shape of the dose curve; as a rule, active = well fitted inhibition curve with a large enough effect; inconclusive = small, poorly fitted or top-dose-only effect; inactive = flat fitted curve, though single readings scatter.
test system: KB-3-1; assay: Cytotoxic Profiling of Annotated Libraries Using Quantitative High-Throughput Screening (AID 1296008); settings: Five cell lines viability, CellTiter-Glo ATP luminescence, 48-72 h; max response: hits give low values; also: nearly all actives have a fitted effect of over 60% in size
In short: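 Cells exposed to compounds for 48 or 72 hr at 37 degrees Celsius. Viability read as ATP-coupled luminescence with CellTiter-Glo after 10 min at room temperature.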
% is scaled to controls: 0 for no effect and ±100 for the full control effect.

For `CN1CCN(CCCN2c3ccccc3Sc3ccccc32)CC1`, which max response is on record?
Its max response is -4.85%.

How did the max response turn out when `O=C1O[C@@H]2[C@@H](O)[C@H](O)O[C@@H]2[C@H]1O` was run?
The max response was -9.13%.

Which max response does the source give for `CCOc1ccc(N=C(C)Nc2ccc(OCC)cc2)cc1` here?
Its max response is -26.1%.

With `N[C@@H](C(=O)N[C@H]1C(=O)N2C(C(=O)O)=C(Cl)CC[C@H]12)c1ccccc1` as the compound, how does the max response read?
The max response was -8.22%.

`CCOC(=O)COc1ccc2c(=O)cc(-c3ccccc3)oc2c1` was tested. Which max response did it give?
Its max response is -2% and -15.3%.

`O=P(O)(O)C(O)(Cc1cnc2ccccn12)P(=O)(O)O` was tested. Which max response did it give?
Its max response is -1.58%.

For `COc1cc2c(c(OC)c1OC)-c1c(cc3c(c1OC)OCO3)C[C@@H](C)[C@](C)(O)C2`, which max response is on record?
Its max response is 21.3% and -4.33%.

For `Cc1cc2ncc(C(=O)NCC(C)(C)NCC(=O)N3CCC[C@H]3C#N)cn2n1`, which max response is on record?
The max response was 3.28%.

`Nc1ncnc2c1c(-c1ccc(Oc3ccccc3)cc1)nn2[C@@H]1CCCNC1` was tested. Which max response did it give?
The max response was -20%.

How did the max response turn out when `c1ccc2c(CCC3CCNCC3)c[nH]c2c1` was run?
The max response was -10.3%.

`CC(CC(c1ccccc1)c1ccccc1)NC(C)(C)C` (configuration not stated) was tested. Which max response did it give?
The max response was -0.893%.

`C=Cc1ccccc1` was tested. Which max response did it give?
The max response was -0.236%.

Reference: PubChem BioAssay (NCATS)
